Compound activity: PubChem, National Center for Advancing Translational Sciences (NCATS)
Only some compounds are listed: those with a hit (about 3.8% of all), similar ones and a draw of the others.
S2 tox: viability counter-screen for ATXN expression inhibitors. S2 cells (HEK-293 line with an ATXN2-luciferase reporter) viability, CellTiter-Fluor protease fluorescence, 24 h. Potency, µM (series often up to 56.7 µM), actives largely listed as cytotoxic. 400,000 tested, 0.49% active. AID 651635; note: nearly all actives have a fitted effect of over 40% in size
HepG2 tox-1: counter-screen for TGF-b inhibitors: cytotoxicity in HepG2 cells | 410,000 tested, 0.76% active | HepG2 CAGA-GFP viability, ATP luminescence, 18 h | AID 588856 | Potency, µM (series often up to 46.1 µM), hits mostly cytotoxic
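HepG2 CAGA-GFP cells (1000/well, DMEM with 1% FBS) received compound, then TGF-beta at 500 pg/mL final, and were incubated 18 hours at 37 degrees C. Viability was read by CellTiter-Glo luminescence. Media-only wells were set as complete cell-killing and DMSO as no toxicity.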
TGFb SMAD3 inh: inhibitors of TGF-b signaling; Potency, µM (titrated, usually from 46.1 µM), hits mostly inhibitors; AID 588855; HepG2 CAGA-GFP TGF-b/SMAD3 reporter, GFP fluorescence, 18 h; TGF-beta stimulated, 500 pg/mL final; 410,000 tested, 1.2% active; note: nearly all actives have a fitted effect of over 65% in size
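Per well, imaged GFP fluorescence of HEPG2 CAGA-GFP cells gives the signal; cells get compound, then TGF-beta (500 pg/mL final), 18 h at 37 degrees C; %Activity versus -TGF-beta and +DMSO controls.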
ATXN2 expr inh: reduces ATXN2 reporter expression in HEK-293 cells; HEK-293 ATXN2-luciferase reporter, luminescence, 24 h; Potency, µM (highest dose often 57 µM), hits mostly inhibitors; 360,000 tested, 0.72% active; note: nearly all actives have a fitted effect of over 55% in size
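qHTS (up to 57 uM final) was run with 24 h compound exposure of reporter cells at 37 °C. Each well was multiplexed: SteadyGlo luminescence measured ATXN2-luciferase expression after a fluorogenic Gly-Phe-AFC viability readout (25 uM final).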
HT1080-NT tox: kills 2HG-producing HT-1080-NT fibrosarcoma cells. HT-1080-NT fibrosarcoma viability, CellTiter-Glo ATP luminescence, 48 h. Potency, µM (doses to about 46.1 µM), usual class: cytotoxic. 360,000 tested, 1.6% active. AID 686970;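 note: NT is the 2HG producing partner of a matched IDH1 knockdown line; nearly all actives have a fitted effect of over 55% in size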
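A 48-hour cytotoxicity screen used HT-1080-NT cells plated 2 hours before compound delivery. ATP-based CellTiter-Glo luminescence measured viability, normalized to DMSO and no-cell controls.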
HT1080 IDH1KD tx: toxicity to HT-1080 IDH1 knockdown cells (counter line); HT-1080 IDH1 knockdown viability, ATP luminescence, 48 h; Potency, µM (titrated, usually from 46.1 µM), most hits filed as cytotoxic; 360,000 tested, 2% active; AID 686971
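Assay cells: HT-1080 with IDH1 knockdown, 750 per well, RPMI/5% FBS. Exposure: 48 h at 37 °C following 2 h pre-incubation. Read: CellTiter-Glo luminescence; fitted concentration-response, curve class assigned.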
TGFb CAGA inh: confirmation of TGF-b signaling inhibitors in HepG2 reporter cells; 1,600 tested, 63% active; HepG2 CAGA-GFP TGF-b reporter, GFP fluorescence, 18 h; cells stimulated with TGF-beta, 500 pg/mL; Potency, µM (highest dose often 46.1 µM), hits mostly inhibitors; shares compounds with TGFb SMAD3 inh; AID 720534; note: nearly all actives have a fitted effect of over 65% in size
HepG2 tox-2: toxic to HepG2 cells in TGF-b counterscreen. shares compounds with TGFb SMAD3 inh. HepG2 CAGA-GFP viability, ATP luminescence, 18 h; cells stimulated with TGF-beta, 500 pg/mL. Potency, µM (highest dose often 46.1 µM), hits mostly inhibitors. 1,600 tested, 27% active; note: nearly all actives have a fitted effect of over 70% in size
CCL64 TGFb inh: blocks TGF-b signaling in CCL64 reporter cells | 1,600 tested, 41% active | CCL64 CAGA-GFP reporter, TGF-b stimulated, GFP fluorescence, 18 h | shares compounds with TGFb SMAD3 inh | AID 720536 | Potency, µM (titrated, usually from 46.1 µM), usual class: inhibitors; note: nearly all actives have a fitted effect of over 65% in size
COP TGFb inh: TGF-b inhibition validated with COP promoter; shares compounds with TGFb SMAD3 inh; HepG2 COP-GFP TGF-b reporter, GFP fluorescence, 18 h; cells stimulated by added recombinant TGF-beta; Potency, µM (highest dose often 46.1 µM), most hits filed as inhibitors; 1,600 tested, 3% active; AID 720537; note: nearly all actives have a fitted effect of over 70% in size
Numbers stand for hits; ! = a repeat was not active. Calls come from the whole dose curve; as a rule, active = well fitted curve in the direction sought with a large enough effect; inconclusive = small, poorly fitted or top-dose-only effect, or another doubt; inactive = no such curve, though single readings can be large; an effect the other way counts as inactive or inconclusive.

Screening C=CCn1c(SCc2ccc(Br)cc2F)nc2cc(C(=O)O)ccc2c1=O returned S2 tox inactive, HepG2 tox-1 inactive, TGFb SMAD3 inh inactive, ATXN2 expr inh inactive, HT1080-NT tox inactive and HT1080 IDH1KD tx inactive.
Screening COCC(=O)Nc1cc(C(=O)N2CCCCC2c2nccs2)c2c(c1)nc(-c1ccncc1)n2C (stereo not given) returned S2 tox inactive.
For COc1nc(N/N=C/c2ccc(-c3ccccc3[N+](=O)[O-])o2)nc(N2CCOCC2)n1 the results were S2 tox inactive, HepG2 tox-1 inactive, TGFb SMAD3 inh inactive, ATXN2 expr inh inactive, HT1080-NT tox inactive and HT1080 IDH1KD tx inactive.
For CC(=O)Nc1ccc(/C=C/c2ccncc2)cc1 the results were HepG2 tox-1 inactive and TGFb SMAD3 inh inactive.
CCOc1ccccc1CNS(=O)(=O)c1ccc(-c2cnc(C3CC3)o2)cc1 was read as S2 tox 1.3µM!, HepG2 tox-1 inactive, TGFb SMAD3 inh 10µM, ATXN2 expr inh inactive, HT1080-NT tox 7.3µM, HT1080 IDH1KD tx 1.2µM, TGFb CAGA inh 5.8µM, HepG2 tox-2 inconclusive, CCL64 TGFb inh 8.2µM and COP TGFb inh inactive.
`COc1ccc(N(C(=O)CCl)C(C(=O)NC2CCCCC2)c2cccnc2)cc1` (stereo not given) gave S2 tox 8.9µM, HepG2 tox-1 11µM, TGFb SMAD3 inh 8.9µM, ATXN2 expr inh 14µM, HT1080-NT tox 7.3µM, HT1080 IDH1KD tx 5.8µM, TGFb CAGA inh 7.3µM, HepG2 tox-2 12µM, CCL64 TGFb inh 9.2µM and COP TGFb inh inconclusive.
For COc1ccc(C(CCNC(C)c2ccccc2)C(C)C)cc1 (stereo not given) the results were S2 tox inactive, HepG2 tox-1 inactive, TGFb SMAD3 inh inconclusive, ATXN2 expr inh inactive, HT1080-NT tox inconclusive and HT1080 IDH1KD tx inconclusive.
For CCOc1ccc(C(=O)c2cc([N+](=O)[O-])ccc2N2CCOCC2)cc1 the results were S2 tox inactive, HepG2 tox-1 inactive, TGFb SMAD3 inh 1.1µM, ATXN2 expr inh inactive, HT1080-NT tox 0.037µM, HT1080 IDH1KD tx 0.026µM, TGFb CAGA inh inconclusive, HepG2 tox-2 inactive, CCL64 TGFb inh 0.73µM and COP TGFb inh inactive.
Screening O=C(Nc1ccc(Cl)cc1)c1cc2c(cc1O)[nH]c1ccccc12 returned S2 tox inconclusive, HepG2 tox-1 inactive, TGFb SMAD3 inh 6.3µM, ATXN2 expr inh inconclusive, HT1080-NT tox 15µM, HT1080 IDH1KD tx 15µM, TGFb CAGA inh 7.3µM, HepG2 tox-2 5.2µM, CCL64 TGFb inh 3.3µM and COP TGFb inh inactive.
Screening CCC1=Nc2cc(C(=O)NCc3ccco3)ccc2Sc2ccc(C)cc21 returned S2 tox inactive, HepG2 tox-1 inactive, TGFb SMAD3 inh inconclusive, ATXN2 expr inh inactive, HT1080-NT tox 1.3µM, HT1080 IDH1KD tx 1.3µM, TGFb CAGA inh 2.3µM, HepG2 tox-2 inactive, CCL64 TGFb inh 1.5µM and COP TGFb inh inactive.
Screening CC1(C)CC(=O)C2=C(C1)NC(Nc1nc3ccccc3o1)=NC2c1cccc(F)c1 (stereo not given) returned HepG2 tox-1 inactive and TGFb SMAD3 inh inactive.
